In the library only some 19% were active in any assay of this set; here they are far more common.
HepG2 tox – qHTS for Inhibitors of TGF-b: Cytotox Counterscreen; HepG2 CAGA-GFP viability, ATP luminescence, 18 h; AID 588856, 2011; Potency, µM (titrated, usually from 46.1 µM), without a hit: at the highest dose activity change, negative = cytotoxicity, hits mostly cytotoxic; 0.76% of 410,000 active; further: potency means the concentration at half of the fitted maximal effect
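CellTiter-Glo luminescence gave cytotoxicity after 18 hours at 37 degrees C. The cells were HepG2 CAGA-GFP in 1% FBS DMEM, stimulated with 500 pg/mL TGF-beta after compound addition. %Activity was normalised to no-cell wells (complete cell-killing) and DMSO (no toxicity), and curves were fitted and classified.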
DT40 TDP1 CPT – qHTS for Inhibitors of human tyrosyl-DNA phosphodiesterase 1 (TDP1): qHTS in cells in presence of CPT. chicken DT40 Tdp1-/-;hTDP1 cells + 20 nM CPT, ATP luminescence, 48 h. Potency, µM (doses to about 46.2 µM), for the others: top-dose activity change, negative = growth inhibition, most hits filed as inhibitors. 12% of 420,000 active. AID 686979, 2013; further: potency means the concentration at half of the fitted maximal effect; on the % scale 0 is the no-effect control and ±100 the full control effect; nearly all actives have a fitted effect of over 55% in size
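Chicken DT40 Tdp1-/- cells stably complemented with human TDP1 were seeded at 400 cells/well in medium containing 20 nM camptothecin, exposed to pin-transferred compounds, and grown at 37 °C for at least 48 hr. Viability was read as ATP luminescence.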
TDP1 cell noCPT – qHTS for Inhibitors of human tyrosyl-DNA phosphodiesterase 1 (TDP1): qHTS in cells in absence of CPT; Potency, µM (series often up to 46.2 µM), for inactives: at the top dose activity change, negative = growth inhibition, hits mostly inhibitors; AID 686978, 2013; 15% of 420,000 active; DT40 Tdp1-/- hTDP1 cells, no CPT, ATP luminescence, 48 h; further: potency means the concentration at half of the fitted maximal effect; on the % scale 0 is the no-effect control and ±100 the full control effect; nearly all actives have a fitted effect of over 55% in size
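Stably hTDP1-transfected Tdp1-null chicken DT40 cells were treated with library compounds minus camptothecin and grown for at least 48 hr at 37 °C, after which cellular ATP was quantified by luminescence.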
TGFb inhibitor – qHTS for Inhibitors of TGF-b; 1.2% of 410,000 active; Potency, µM (highest dose often 46.1 µM), without a hit: at the highest dose activity, negative = inhibition, most hits filed as inhibitors; HepG2 CAGA-GFP TGF-b/SMAD3 reporter, GFP fluorescence, 18 h; TGF-beta stimulated, 500 pg/mL final; AID 588855, 2011; further: potency means the concentration at half of the fitted maximal effect; on the % scale 0 is the no-effect control and ±100 the full control effect; nearly all actives have a fitted effect of over 65% in size
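Per well, imaged GFP fluorescence of HEPG2 CAGA-GFP cells gives the signal; cells get compound, then TGF-beta (500 pg/mL final), 18 h at 37 degrees C; %Activity versus -TGF-beta and +DMSO controls.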
S-ASM inh – Inhibitors of Secretory Acid Sphingomyelinase (S-ASM): qHTS. Sphingomyelin phosphodiesterase (Homo sapiens), P17405. placental ASM, HMU-PC fluorogenic substrate, 60 min. Potency, µM (highest dose often 57.5 µM), for the others: top-dose activity change, negative = inhibition, most hits filed as inhibitors. 0.006% of 340,000 active. AID 504937, 2011; further: potency means the concentration at half of the fitted maximal effect
Target sequence (P17405 47-631 limits assumed): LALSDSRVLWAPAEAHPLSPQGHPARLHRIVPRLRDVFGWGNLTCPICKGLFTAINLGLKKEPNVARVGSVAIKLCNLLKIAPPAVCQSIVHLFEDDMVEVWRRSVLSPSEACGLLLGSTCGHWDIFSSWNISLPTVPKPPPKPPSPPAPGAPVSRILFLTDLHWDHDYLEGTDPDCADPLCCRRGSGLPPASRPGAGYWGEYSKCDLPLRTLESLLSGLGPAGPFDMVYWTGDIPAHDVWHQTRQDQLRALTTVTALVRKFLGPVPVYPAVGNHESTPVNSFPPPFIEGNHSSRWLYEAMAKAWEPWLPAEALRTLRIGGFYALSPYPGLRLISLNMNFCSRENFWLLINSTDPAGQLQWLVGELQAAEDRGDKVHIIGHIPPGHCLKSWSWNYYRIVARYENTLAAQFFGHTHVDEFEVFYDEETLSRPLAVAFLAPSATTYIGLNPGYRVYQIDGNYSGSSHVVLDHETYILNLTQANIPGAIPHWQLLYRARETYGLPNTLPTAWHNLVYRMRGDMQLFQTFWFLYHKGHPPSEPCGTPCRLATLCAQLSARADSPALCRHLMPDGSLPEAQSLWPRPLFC
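HMU-PC0 cleavage (9 uM final) by human placental ASM, 60 min at 37 °C following 10 min compound exposure at RT; stopped at pH 10, fluorescence Ex 386/Em 447 nm.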
IL1B secr inh – qHTS for Inhibitors of Inflammasome Signaling: IL-1-beta AlphaLISA Primary Screen | THP-1 LPS/ATP IL-1B secretion, AlphaLISA, 16 h; stronger effect = lower value | activity change, % at 57.5 µM | 4.7% of 360,000 active | AID 743279, 2014; in the data active means activity change below about -50%; inconclusive means mostly about -30% to -49%; further: on the % scale 0 is the no-effect control and ±100 the full control effect
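Secreted IL-1B measured by AlphaLISA bead assay after 16 h compound exposure of THP-1 cells; compounds (final up to 57.5 uM) added 1 h before LPS (250 ng/mL) and ATP (1.25 mM) stimulation; lower signal means less secretion.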
Active calls of the source: *. Unless noted, the call rests on the fitted dose curve; in most records, active means well fitted curve in the direction sought with a large enough effect; inconclusive means small, poorly fitted or top-dose-only effect, or another doubt; inactive means no such curve, though single readings can be large; an effect the other way counts as inactive or inconclusive.

CCNc1nc(NCC)nc(N/N=C/c2ccc([N+](=O)[O-])o2)n1 was read as HepG2 tox -31.6%, DT40 TDP1 CPT 16.4µM*, TDP1 cell noCPT 16.4µM*, TGFb inhibitor inconclusive, S-ASM inh -7.3% and IL1B secr inh 6.8.
For COc1cc(C[C@H](C)[C@H](C)Cc2ccc3c(c2)OCO3)ccc1O the results were HepG2 tox -72.1%, DT40 TDP1 CPT inconclusive, TDP1 cell noCPT inconclusive, TGFb inhibitor inconclusive, S-ASM inh -9.7% and IL1B secr inh -12.5.
`N#Cc1ccccc1NC(=O)CSC1=Nc2ccccc2C2CC=NN12` (stereo not drawn) gave HepG2 tox -11.5%, DT40 TDP1 CPT 14.6µM*, TDP1 cell noCPT 23.1µM*, TGFb inhibitor -2.0%, S-ASM inh -3.4% and IL1B secr inh 25.0.
Cc1nc2sc(C(=O)Nc3ccc(F)cc3)c(N)c2c(-c2ccc(Br)cc2)c1C(=O)Nc1ccc(Cl)cc1 was read as HepG2 tox -17.5%, DT40 TDP1 CPT inconclusive, TDP1 cell noCPT inconclusive and TGFb inhibitor -6.1%.
Cc1nnc(NC(=O)C2CC(=O)N(c3ccc4c(c3)OCCO4)C2)s1 (stereo not drawn) was read as HepG2 tox -15.2%, DT40 TDP1 CPT -0.3%, TDP1 cell noCPT 21.2%, TGFb inhibitor 5.3%, S-ASM inh 0.1% and IL1B secr inh -6.0.
For CCOC(=O)Cn1c(C(F)(F)F)nc2nc(Cl)c(Cl)nc21 the results were HepG2 tox -7.8%, DT40 TDP1 CPT 4.3%, TDP1 cell noCPT -28.4%, TGFb inhibitor inconclusive, S-ASM inh 1.0% and IL1B secr inh -92.5*.
For O=C(CN1CCN(C(=O)c2ccco2)CC1)Nc1cccc(S(=O)(=O)N2CCCC2)c1 the results were HepG2 tox 0.5%, DT40 TDP1 CPT -8.9%, TDP1 cell noCPT 0.1%, TGFb inhibitor -5.3%, S-ASM inh 0.8% and IL1B secr inh 21.4.
Screening Cc1ccc(-c2nc(NCC3CCCO3)sc2C)cc1 (stereo not drawn) returned HepG2 tox -1.7%, DT40 TDP1 CPT inconclusive, TDP1 cell noCPT -27.0%, TGFb inhibitor -8.8%, S-ASM inh -4.9% and IL1B secr inh -3.2.
`CC(=O)c1ccc(NC(=O)C2CCN(S(=O)(=O)c3cccnc3)CC2)cc1` gave HepG2 tox -0.8%, DT40 TDP1 CPT 7.2%, TDP1 cell noCPT -3.3%, TGFb inhibitor 8.1%, S-ASM inh -1.7% and IL1B secr inh 8.1.
Screening Cc1ccc(-n2c(=O)c3c(cnn3C)n(Cc3ccc(Cl)cc3)c2=O)cc1 returned HepG2 tox -1.0%, DT40 TDP1 CPT -10.4% and TDP1 cell noCPT inconclusive.
Screening N#Cc1ccc(CN2CCCC3(CCN(C(=O)c4csnn4)CC3)C2)cc1 returned DT40 TDP1 CPT 0.4% and TDP1 cell noCPT inconclusive.
Screening CCS(=O)(=O)c1ncc(Cl)c(C(=O)Nc2c(C(=O)Nc3cccc(C)c3)oc3ccccc23)n1 returned HepG2 tox -19.7%, DT40 TDP1 CPT 1.03µM*, TDP1 cell noCPT 0.731µM* and TGFb inhibitor 0.891µM*.
CCC(C)c1ccc(NC(=S)NCCn2cc(Br)cn2)cc1 (stereo not drawn) was read as HepG2 tox -19.0%, DT40 TDP1 CPT 20.6µM*, TDP1 cell noCPT 14.6µM*, TGFb inhibitor inconclusive, S-ASM inh -0.7% and IL1B secr inh -52.3*.
Screening COc1ccc(NC(=O)CC2Nc3ccccc3NC2=O)cc1 (stereo not drawn) returned HepG2 tox -37.2%, DT40 TDP1 CPT inconclusive, TDP1 cell noCPT 23.1µM* and TGFb inhibitor inconclusive.
`COc1ccc(C)cc1NC(=O)c1cccc(C(=O)Nc2cc(C)ccc2OC)c1` gave HepG2 tox 16.7%, DT40 TDP1 CPT 14.6µM*, TDP1 cell noCPT 10.3µM*, TGFb inhibitor 10.6%, S-ASM inh -1.4% and IL1B secr inh inconclusive.
Screening O=C(CCc1ccccc1)Nc1cccc(S(=O)(=O)N2CCOCC2)c1 returned HepG2 tox -4.1%, DT40 TDP1 CPT inconclusive, TDP1 cell noCPT inconclusive, TGFb inhibitor 1.6%, S-ASM inh 0.6% and IL1B secr inh -2.5.
Cc1cccc(N(Cc2ccccc2)C(=O)Cc2ccc(S(=O)(=O)N3CCOCC3)s2)c1 was read as HepG2 tox 0.0%, DT40 TDP1 CPT inconclusive, TDP1 cell noCPT 23.1µM*, TGFb inhibitor -17.7%, S-ASM inh -2.2% and IL1B secr inh -4.5.
`COc1ccc(CNC(=O)C[C@H]2C[C@H](C(=O)N3CCCCC3)[C@@]3(C)c4[nH]c5cc(-c6ccco6)ccc5c4CCN3C2=O)cc1OC` gave HepG2 tox -3.9%, DT40 TDP1 CPT inconclusive, TDP1 cell noCPT 18.4µM*, TGFb inhibitor inconclusive, S-ASM inh 1.2% and IL1B secr inh -0.1.
NC(=O)CCCn1c(C(=O)c2ccc(Cl)cc2)c2ccc(C(F)(F)F)cc2[n+]1[O-] was read as HepG2 tox -15.9%, DT40 TDP1 CPT -2.9%, TDP1 cell noCPT -25.3%, TGFb inhibitor -1.2%, S-ASM inh -7.3% and IL1B secr inh -0.8.
For Clc1ccc(Cn2ncc3c(N4CCCCC4)ncnc32)c(Cl)c1 the results were HepG2 tox -27.0%, DT40 TDP1 CPT 23.1µM*, TDP1 cell noCPT 11.6µM*, TGFb inhibitor inconclusive, S-ASM inh 1.9% and IL1B secr inh -6.7.
Screening COc1ccc(NC(=O)c2c(NC(=O)c3ccc(Br)cc3)sc3c2CCCC3)cc1 returned HepG2 tox -104.1%, DT40 TDP1 CPT inconclusive, TDP1 cell noCPT 20.6µM* and TGFb inhibitor inconclusive.
Cc1nc2c(-c3ccccc3)c(C)nn2c(N)c1-c1ccccc1 was read as HepG2 tox 10.1%, DT40 TDP1 CPT 20.6µM*, TDP1 cell noCPT 29.1µM*, TGFb inhibitor 17.6%, S-ASM inh 8.3% and IL1B secr inh -18.1.
Screening CCOc1ccc(C2C(C(=O)OC)=C(C)NC3=C2C(=O)c2ccccc23)cc1OC (stereo not drawn) returned HepG2 tox -19.0%, DT40 TDP1 CPT 18.4µM*, TDP1 cell noCPT 20.6µM* and TGFb inhibitor 2.1%.

Screening data as filed in PubChem BioAssay.
